# In PubChem BioAssay AID734 (The Scripps Research Institute Molecular Screening Center, 2007):
# The whole screen tested about 5,100 compounds, of which fewer than 10 were called active. The list is a sample of the results. Unmarked numbers belong to inactive results.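 Rule for the calls: active = inhibition above the mean inhibition over all tested compounds plus 3 SD (cut at about 75% in these data); inactive = the rest.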
# Molecular target: Collagenase 3 (Homo sapiens) (UniProt P45452)
# Experiment: human MMP13 inhibition, fluorescence-interfering compounds – biochemical, possible fluorescent artifacts, delta fluorescence, confirmation (AID 734);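 note: 0% = DMSO only wells and 100% = 8 µM reference MMP13 inhibitor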
# Settings: MMP13 fTHP FRET cleavage, delta fluorescence 4 h; hits give high values;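 each compound tested at 4 µM nominal in triplicate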
row,SMILES,inhibition
1,COc1cc(OC)cc(C(=O)NCC(=O)N2CCC(C)CC2)c1,7.88%
2,COc1cccc(NC(=O)CSc2nnc(Cc3cccn3C)n2-c2ccc(F)cc2)c1,1.13%
3,CCOC(=O)c1[nH]c2ccc(OCC)cc2c1NC(=O)CN1CCN(c2ccccc2)CC1,1.46%
4,CCOC(=O)c1[nH]c2ccc(OCC)cc2c1NC(=O)CN1CCN(c2ccccn2)CC1,-14.1%
5,CCOC(=O)c1sc(C)c(C(N)=O)c1NC1=NCCCCC1,2.74%
6,COc1nc(-c2ccc(C)cc2)ccc1-c1noc(-c2ccco2)n1,-3.29%
7,Cc1onc(-c2ccccc2)c1C(=O)Nc1nnc(-c2ccncc2)s1,-3.75%
8,Cc1cccc2cc(C#N)c(NCCNS(=O)(=O)c3ccc4c(c3)OCCO4)nc12,3.35%
9,CCC(=O)N/C(N)=N/c1nc(C)c2cc(OC)ccc2n1,1.9%
10,Cc1cc(NC(=O)CSc2ccc3nnc(-c4cccnc4)n3n2)no1,0.22%
11,Cc1cccc(-n2c(=O)[nH]c3c(C(N)=O)nc(-c4ccccc4Cl)nc32)c1,6.92%
12,COc1ccc2[nH]c(=O)c(CN(CCCN(C)C)C(=O)Nc3ccccc3)cc2c1,0.48%
13,N#CCSc1nc2[nH]ncc2c(=O)n1-c1ccccc1Br,5.49%
14,CCn1c(=O)c2cc(C(=O)N3CCOCC3)sc2c2ccccc21,-2.27%
15,CCCn1c(=N)c(C(=O)NCC2CCCO2)cc2c(=O)n3cccc(C)c3nc21 (centres undefined),0.11%
16,Cc1cc(C)c2c(n1)nn1c(N3CCN(c4ccccc4)CC3)cc(C)nc21,-3.18%
17,N#Cc1cc2c(nc1SCC(=O)Nc1nccs1)CCCCC2,-11%
18,N#Cc1nc(-c2cccs2)oc1N1CCN(c2ccccc2)CC1,8.02%
19,O=C(OCCn1cncn1)c1cc2ccccc2oc1=O,-0.22%
20,CC(C)COc1ccc(-c2nnc(-c3ccco3)o2)cc1,3.48%
21,O=C(CC1Nc2ccccc2NC1=O)NC1CCCCC1 (centres undefined),4.1%
22,COC(=O)c1[nH]c2ccc(C)cc2c1NC(=O)CN1CCN(Cc2ccccc2)CC1,5.26%

row,SMILES,inhibition
1,COc1cccc(-c2nnc(Nc3nc4c(F)cccc4s3)o2)c1,104% (active)
2,Cc1ccc(-n2c(-c3ccncc3)nnc2-c2ccco2)cc1,2.09%
3,Cn1c(=O)c2c(nc(SCCN3CCOCC3)n2Cc2ccccc2Cl)n(C)c1=O,4.43%
4,Cc1ccc(NC(=O)CC2Nc3ccccc3NC2=O)cc1Cl (centres undefined),5.69%
5,COc1ccc(-c2nnc(Nc3nc4c(OC)cccc4s3)o2)c(OC)c1,34.9%
6,CCOC(=O)COc1ccc(-c2nnc(-c3ccccc3)o2)cc1,-0.26%
7,CC(C)c1nc(N2CCOCC2)c(C#N)c2c1CCC2,-3.95%
8,CCOc1ccc(CC(=O)N2CCN(c3ccc(N4CCOCC4)nn3)CC2)cc1OCC,11.4%
9,CCOC(=O)CSc1nc2cc3c(cc2cc1C#N)OCO3,5.66%
10,c1ccc(-n2nnnc2SCc2cn3cccnc3n2)cc1,9.28%
11,O=C(NCCN1CCOCC1)c1cc2ccccc2[nH]1,3.77%
12,O=c1c2[nH]c3ccccc3c2ncn1Cc1cccnc1,5.84%
13,COc1ccc(C2C(C(=O)N3CCN(c4ccccn4)CC3)CC(=O)N2c2ccc(OC)cc2)cc1 (centres undefined),1.09%
14,COC(=O)c1[nH]c2ccc(Cl)cc2c1NC(=O)CCN1CCN(C2CCCCC2)CC1,6.19%
15,COc1ccc2oc(-c3ccccc3)c(C(=O)N3CCOCC3)c2c1,3.94%
16,Cc1oc(C(C)(C)C)cc1C(=O)Nc1ccc(C(=O)O)cc1,4.23%
17,COc1ccc(C(=O)/C=C/Nc2cccc(C)n2)cc1OC,5.27%
18,N#Cc1nc(-c2ccc(F)cc2)oc1NCc1cccc2c1OCO2,-9.16%
19,Cc1cc(C)n(-c2nc(-c3cccc(Cl)c3)cs2)n1,8.4%
20,CC(C)CCSc1nc2c(c(=O)[nH]c(=O)n2C)n1CCc1ccccc1,5.17%
21,Fc1cccc2sc(Nc3nnc(-c4ccccc4)o3)nc12,74.7% (active)
22,O=c1cc(CN2CCN(c3ccccc3)CC2)c2cc(O)c(-c3ccccc3)cc2o1,8.57%

row,SMILES,inhibition
1,COc1ccc(CCNc2oc(-c3ccc(OC)c(OC)c3)nc2C#N)cc1,1.68%
2,CC1(C)Cc2c(C#N)c(N3CCN(C(=O)c4ccco4)CC3)nc(Cc3ccccc3)c2CO1,-9.09%
3,O=C(CSc1ccc2nnc(-c3cccc(F)c3)n2n1)NCC1CCCO1 (centres undefined),0.9%
4,CN1CCN(CCCNC(=O)Nc2cccc3ccccc23)CC1,4.59%
5,COc1ccc(-c2ccc(-c3noc(-c4ccccc4C)n3)c(OC)n2)cc1,79.6% (active)
6,COc1cccc(=O)c2c(C)oc(C)c12,6.64%
7,Cc1cc(-c2ccccc2)nn1-c1nc2c(c(=O)[nH]c(=O)n2C)n1C,6.56%
8,CN(C)CCCN1C(=O)c2oc3ccc(F)cc3c(=O)c2C1c1cccnc1 (centres undefined),5.18%
9,O=C(Cc1ccccc1)Nc1ccc2oc(-c3cccnc3)nc2c1,-8.29%
10,Cc1ccc(S(=O)(=O)N2CCCC2C(=O)Oc2ccccc2)cc1 (centres undefined),5.98%
11,CCCOc1ccccc1-c1nc2c([nH]1)c(=O)[nH]c(=O)n2C,-0.35%
12,CCOc1ccc(-c2cc(C(=O)NCCCN3CCN(CC)CC3)c3ccccc3n2)cc1,-9.76%
13,CCOC(=O)c1cnc2cc(Cl)c(OC)cc2c1NCC1CCCO1 (centres undefined),3.77%
14,c1ccc(-n2nc3c(ccc4cnnc43)[nH]2)cc1,-1.01%
15,Cc1nn(-c2ccccc2)c2sc(-c3n[nH]c(=S)o3)cc12,75.6% (active)
16,COc1ccc(-c2ccc(-c3noc(-c4ccccc4OC)n3)c(OC)n2)cc1,13.8%
17,COc1cc(OC)cc(-c2cc3nc(C)c(CCC(=O)NC(C)CCc4ccco4)c(C)n3n2)c1 (centres undefined),-0.26%
18,COc1cccc2sc(Nc3nnc(-c4ccccc4Cl)o3)nc12,3.62%
19,O=C(Nc1nc(-c2cc3ccccc3oc2=O)cs1)c1ccco1,3.89%
20,COC(=O)c1cc2c(s1)CS(=O)C2 (centres undefined),5.21%
